Experiment in all cases: log2 fold change, soluble protein after heating vs DMSO (PISA); higher = thermal stabilisation; K562 cells, 10 uM, 30 min; active = over 0.2 and 3.5 SD of the protein, either way, in both replicates (recomputed)
Compound in one test: Cc1ccc(NC(=O)c2ccc(CN3CC[C@H](N(C)C)C3)c(C(F)(F)F)c2)cc1Nc1nccc(-c2cncnc2)n1 [bafetinib]
The method in brief:
(§1)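 K562 cells at 2×10^6 cells/mL were exposed to 10 μM compound for 30 min, then aliquots were heated for 3 min across 48°C-58°C, pooled, and extracted in PBS containing 0.5% NP-40 at 4°C. The supernatant after 21,000xg for 90 min was taken as soluble protein and measured by TMTpro 16plex LC-MS/MS with channel sums equalised. Thermal stability is reported relative to control samples, with values from duplicates. Fold changes are given on a log2 scale.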

Compound in test [1]: Cc1cccc(CC(=O)N2CCc3c2ccc(-c2cn(C)c4ncnc(N)c24)c3F)n1
The method in brief:
as §1

Compound in a further test: Cc1cn(-c2cc(NC(=O)c3ccc(C)c(Nc4nccc(-c5cccnc5)n4)c3)cc(C(F)(F)F)c2)cn1 [nilotinib]
The method in brief:
as §1

Compound in test [2]: Cc1nc(Nc2n[nH]c3c2CN(C(=O)N[C@H](CN(C)C)c2ccccc2)C3(C)C)c2sccc2n1
The procedure, abridged:
as §1

Compound in test [3]: Cc1ncc(-c2ccnc(Nc3ccc(S(C)(=O)=O)cc3)n2)n1C(C)C
The procedure, abridged: as §1

Compound in test [4]: Cn1cc(-c2ccc3c(c2)CCN3C(=O)Cc2cccc(C(F)(F)F)c2)c2c(N)ncnc21
The procedure, abridged:
as §1

Compound in another test: Cn1cncc1[C@@](N)(c1ccc(Cl)cc1)c1ccc2c(c1)c(-c1cccc(Cl)c1)cc(=O)n2C [tipifarnib]
The procedure, abridged: as §1

Compound in the next test: FC(F)(F)c1ccc(/C=C/c2nc(COc3ccc(CCCCn4ccnn4)cc3)co2)cc1 [mubritinib]
The procedure, abridged:
as §1

Compound in another test: Cc1nc(Nc2ncc(C(=O)Nc3c(C)cccc3Cl)s2)cc(N2CCN(CCO)CC2)n1 [dasatinib]
The method in brief: as §1

Compound in test [5]: Cn1cc(-c2ccc3nnc(C(F)(F)c4ccc5ncccc5c4)n3n2)cn1
The procedure, abridged:
as §1

Targets with a hit are over-represented here; the source holds about 7,900 in all. About 0.6% of all pairs of compound and target were hits. Values without a mark were called inactive.

UniProt Q86TA1, sequence (Q86TA1 whole entry, looked up): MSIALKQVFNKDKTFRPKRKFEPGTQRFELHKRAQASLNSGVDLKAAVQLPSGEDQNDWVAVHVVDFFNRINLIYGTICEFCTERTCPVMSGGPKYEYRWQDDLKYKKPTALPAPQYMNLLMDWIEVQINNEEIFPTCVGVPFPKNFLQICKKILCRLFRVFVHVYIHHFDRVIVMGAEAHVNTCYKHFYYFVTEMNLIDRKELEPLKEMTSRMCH
UniProt Q92692, sequence (Q92692 whole entry, looked up): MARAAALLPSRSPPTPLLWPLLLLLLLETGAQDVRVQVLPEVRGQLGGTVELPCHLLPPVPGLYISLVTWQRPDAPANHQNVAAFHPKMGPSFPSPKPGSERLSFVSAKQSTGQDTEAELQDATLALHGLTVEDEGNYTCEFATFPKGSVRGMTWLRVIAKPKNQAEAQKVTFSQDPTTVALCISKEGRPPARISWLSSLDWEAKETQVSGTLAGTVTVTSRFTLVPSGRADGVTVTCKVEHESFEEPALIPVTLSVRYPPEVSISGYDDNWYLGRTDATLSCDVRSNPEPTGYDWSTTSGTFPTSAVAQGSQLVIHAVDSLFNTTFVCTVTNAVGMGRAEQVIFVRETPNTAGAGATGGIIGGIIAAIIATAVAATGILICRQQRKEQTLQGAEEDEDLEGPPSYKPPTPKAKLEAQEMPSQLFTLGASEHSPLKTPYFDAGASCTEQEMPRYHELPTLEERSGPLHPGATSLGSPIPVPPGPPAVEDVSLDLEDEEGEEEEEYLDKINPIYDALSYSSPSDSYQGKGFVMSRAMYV
UniProt O60361, sequence (O60361 whole entry, looked up): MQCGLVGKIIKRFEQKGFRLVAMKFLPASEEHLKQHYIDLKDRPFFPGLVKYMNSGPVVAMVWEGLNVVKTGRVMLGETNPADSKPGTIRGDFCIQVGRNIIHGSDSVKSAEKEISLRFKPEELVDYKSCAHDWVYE
UniProt P51948, sequence (P51948 whole entry, looked up): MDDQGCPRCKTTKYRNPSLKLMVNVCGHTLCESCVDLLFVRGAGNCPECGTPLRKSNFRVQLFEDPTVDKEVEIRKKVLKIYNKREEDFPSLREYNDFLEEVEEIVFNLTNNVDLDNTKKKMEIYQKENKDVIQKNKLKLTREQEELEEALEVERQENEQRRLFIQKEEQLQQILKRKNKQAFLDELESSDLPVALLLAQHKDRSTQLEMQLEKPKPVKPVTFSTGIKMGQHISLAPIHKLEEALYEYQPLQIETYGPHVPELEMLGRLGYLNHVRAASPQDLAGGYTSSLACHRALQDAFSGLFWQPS
UniProt P68402, sequence (P68402 whole entry, looked up): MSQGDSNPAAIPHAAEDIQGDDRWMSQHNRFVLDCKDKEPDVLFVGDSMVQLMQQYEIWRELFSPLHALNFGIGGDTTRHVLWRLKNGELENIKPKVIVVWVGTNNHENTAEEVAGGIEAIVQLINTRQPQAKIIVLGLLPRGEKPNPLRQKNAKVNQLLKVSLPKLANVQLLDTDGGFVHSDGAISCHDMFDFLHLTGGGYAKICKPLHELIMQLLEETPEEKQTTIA
UniProt Q68DK7, sequence (Q68DK7 whole entry, looked up): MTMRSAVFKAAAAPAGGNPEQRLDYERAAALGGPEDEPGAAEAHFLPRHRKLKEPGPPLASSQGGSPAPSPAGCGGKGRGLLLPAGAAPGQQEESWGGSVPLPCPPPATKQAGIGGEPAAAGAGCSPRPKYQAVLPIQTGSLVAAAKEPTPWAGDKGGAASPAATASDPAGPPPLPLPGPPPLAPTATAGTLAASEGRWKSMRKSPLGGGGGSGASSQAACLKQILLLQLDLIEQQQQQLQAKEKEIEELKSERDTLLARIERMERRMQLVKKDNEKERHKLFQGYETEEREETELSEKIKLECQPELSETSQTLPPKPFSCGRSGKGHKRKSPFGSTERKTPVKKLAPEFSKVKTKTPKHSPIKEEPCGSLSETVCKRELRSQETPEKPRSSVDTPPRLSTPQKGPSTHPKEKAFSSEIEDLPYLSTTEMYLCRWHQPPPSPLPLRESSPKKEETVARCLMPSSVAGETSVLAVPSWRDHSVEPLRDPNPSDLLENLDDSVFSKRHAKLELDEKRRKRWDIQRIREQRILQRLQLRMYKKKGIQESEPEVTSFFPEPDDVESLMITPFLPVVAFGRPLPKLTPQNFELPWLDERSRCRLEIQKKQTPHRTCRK
UniProt O60890, sequence (O60890 whole entry, looked up): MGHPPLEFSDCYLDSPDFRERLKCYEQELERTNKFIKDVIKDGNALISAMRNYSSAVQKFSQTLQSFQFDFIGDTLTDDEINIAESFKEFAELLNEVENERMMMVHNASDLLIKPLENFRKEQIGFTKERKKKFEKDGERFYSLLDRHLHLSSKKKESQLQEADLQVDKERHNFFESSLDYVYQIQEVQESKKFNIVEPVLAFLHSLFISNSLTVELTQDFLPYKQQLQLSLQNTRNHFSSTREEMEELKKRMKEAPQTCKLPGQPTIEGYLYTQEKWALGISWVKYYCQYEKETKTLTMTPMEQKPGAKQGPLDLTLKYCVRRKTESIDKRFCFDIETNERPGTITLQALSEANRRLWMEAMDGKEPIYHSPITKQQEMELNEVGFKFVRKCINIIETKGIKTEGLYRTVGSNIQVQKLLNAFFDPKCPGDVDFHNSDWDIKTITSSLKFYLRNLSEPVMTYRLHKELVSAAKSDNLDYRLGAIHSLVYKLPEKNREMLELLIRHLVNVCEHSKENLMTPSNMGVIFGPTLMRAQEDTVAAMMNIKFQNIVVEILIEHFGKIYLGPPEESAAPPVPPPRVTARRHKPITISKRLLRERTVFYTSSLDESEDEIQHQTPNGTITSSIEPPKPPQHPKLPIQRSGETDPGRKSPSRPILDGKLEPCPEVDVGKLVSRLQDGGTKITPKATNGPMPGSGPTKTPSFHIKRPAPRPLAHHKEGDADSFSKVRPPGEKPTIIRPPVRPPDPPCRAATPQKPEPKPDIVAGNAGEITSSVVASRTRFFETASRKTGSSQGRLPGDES
UniProt Q70IA6, sequence (Q70IA6 whole entry, looked up): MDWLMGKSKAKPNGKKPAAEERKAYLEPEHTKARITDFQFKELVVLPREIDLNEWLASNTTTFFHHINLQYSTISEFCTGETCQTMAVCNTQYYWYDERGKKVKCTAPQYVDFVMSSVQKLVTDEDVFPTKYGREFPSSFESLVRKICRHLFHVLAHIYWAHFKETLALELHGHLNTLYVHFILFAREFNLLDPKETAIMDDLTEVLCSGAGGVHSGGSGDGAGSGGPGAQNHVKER
UniProt O15460, sequence (O15460 whole entry, looked up): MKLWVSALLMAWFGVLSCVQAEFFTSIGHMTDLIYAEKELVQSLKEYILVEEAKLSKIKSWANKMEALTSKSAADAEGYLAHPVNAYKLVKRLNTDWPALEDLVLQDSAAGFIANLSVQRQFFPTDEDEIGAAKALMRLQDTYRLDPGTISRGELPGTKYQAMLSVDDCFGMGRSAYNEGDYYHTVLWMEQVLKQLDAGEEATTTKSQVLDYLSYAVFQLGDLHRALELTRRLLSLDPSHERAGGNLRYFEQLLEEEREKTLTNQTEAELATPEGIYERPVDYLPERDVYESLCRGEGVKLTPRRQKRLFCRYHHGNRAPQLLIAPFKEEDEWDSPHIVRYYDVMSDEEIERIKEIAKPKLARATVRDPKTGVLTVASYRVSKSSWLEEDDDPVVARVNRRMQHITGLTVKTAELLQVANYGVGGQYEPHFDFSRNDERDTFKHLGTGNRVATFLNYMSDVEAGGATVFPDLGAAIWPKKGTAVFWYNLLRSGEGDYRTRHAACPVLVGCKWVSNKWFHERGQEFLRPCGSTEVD
UniProt Q9UK23, sequence (Q9UK23 whole entry, looked up): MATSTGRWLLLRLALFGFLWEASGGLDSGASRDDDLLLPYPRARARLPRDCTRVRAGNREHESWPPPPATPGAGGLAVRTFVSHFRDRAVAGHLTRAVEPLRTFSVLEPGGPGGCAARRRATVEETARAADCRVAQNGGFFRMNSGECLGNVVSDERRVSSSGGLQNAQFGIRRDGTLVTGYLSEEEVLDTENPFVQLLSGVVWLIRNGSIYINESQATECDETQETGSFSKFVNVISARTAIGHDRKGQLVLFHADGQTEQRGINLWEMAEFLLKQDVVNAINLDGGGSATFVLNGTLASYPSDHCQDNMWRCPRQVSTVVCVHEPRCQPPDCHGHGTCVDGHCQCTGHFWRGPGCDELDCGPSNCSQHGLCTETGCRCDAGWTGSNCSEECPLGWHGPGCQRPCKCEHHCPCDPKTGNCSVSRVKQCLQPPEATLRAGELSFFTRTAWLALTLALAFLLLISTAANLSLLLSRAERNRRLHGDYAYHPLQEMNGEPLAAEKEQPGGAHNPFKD
UniProt Q9BRP4, sequence (Q9BRP4 whole entry, looked up): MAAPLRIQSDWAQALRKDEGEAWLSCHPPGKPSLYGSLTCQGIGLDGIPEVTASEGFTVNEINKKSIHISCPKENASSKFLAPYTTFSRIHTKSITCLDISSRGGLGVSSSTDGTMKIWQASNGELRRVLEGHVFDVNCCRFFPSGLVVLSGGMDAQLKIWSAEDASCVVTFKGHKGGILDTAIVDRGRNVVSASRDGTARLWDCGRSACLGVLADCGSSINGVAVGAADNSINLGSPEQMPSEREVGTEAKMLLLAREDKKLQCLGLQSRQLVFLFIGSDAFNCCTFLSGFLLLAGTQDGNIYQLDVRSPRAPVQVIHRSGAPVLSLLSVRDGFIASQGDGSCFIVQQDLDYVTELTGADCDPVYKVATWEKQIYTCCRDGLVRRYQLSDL
UniProt Q16621, sequence (Q16621 whole entry, looked up): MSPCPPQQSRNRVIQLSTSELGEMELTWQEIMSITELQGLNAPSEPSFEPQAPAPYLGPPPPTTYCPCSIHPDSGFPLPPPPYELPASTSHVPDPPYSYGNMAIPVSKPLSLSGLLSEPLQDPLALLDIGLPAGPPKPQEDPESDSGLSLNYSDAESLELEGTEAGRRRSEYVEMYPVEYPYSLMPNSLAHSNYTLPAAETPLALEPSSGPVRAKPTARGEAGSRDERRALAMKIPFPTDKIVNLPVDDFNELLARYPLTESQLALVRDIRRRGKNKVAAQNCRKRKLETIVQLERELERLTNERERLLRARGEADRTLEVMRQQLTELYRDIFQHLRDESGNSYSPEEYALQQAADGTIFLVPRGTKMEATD

Consider MOB3B (UniProt Q86TA1), for which the log2 fold change is -0.023 with bafetinib; 0.034 in test [1]; -0.168 with nilotinib; -0.397 in test [2]; 0.032 in test [3]; 0.222 in test [4]. Besides, the log2 fold change with tipifarnib was 0.01; with mubritinib, 0.109.

Take PAAF1 (UniProt Q9BRP4): the log2 fold change is -0.011 in the test with bafetinib; -0.01 in test [1]; -0.084 with nilotinib; 0.058 in [2]; -0.051 with dasatinib; -0.026 in [3]. Also, the log2 fold change in [4] is 0.018; in [5], 0.016; with tipifarnib it was -0.03; with mubritinib, 0.017.

Consider NECTIN2 isoform 2 (UniProt Q92692), for which the log2 fold change was -0.64 with bafetinib; 0.145 in test [1]; 0.129 in the test with nilotinib; -0.016 in [2]; 0.001 in the test with dasatinib; 0.006 in test [3]. Moreover, the log2 fold change in test [5] was -0.129; in the test with mubritinib, -0.049.

With PAFAH1B2 (UniProt P68402), the log2 fold change with bafetinib is -0.025; in [1], 0.035; with nilotinib, 0.067; in [2], -0.121; with dasatinib, -0.011; in test [3] it was -0.075. Further, the log2 fold change in test [4] is 0.024; in [5], 0.003; with tipifarnib, 0.188; in the test with mubritinib it was 0.092.

In the case of OPHN1 (UniProt O60890), the log2 fold change in the test with bafetinib is -0.035; in [1], -0.134; in the test with nilotinib, -0.088; in test [2], 0.051; in the test with dasatinib it was -0.04; in test [3] it was 0.093. Moreover, the log2 fold change in [4] was 0.028; in test [5] it was 0.099; with mubritinib, 0.035.

On to MSL1 (UniProt Q68DK7), for which the log2 fold change was -0.056 with bafetinib; 0.172 in [1]; 0.004 with nilotinib; 0.068 in test [2]; 0.014 in the test with dasatinib; -0.042 in test [3]. Further, the results for the log2 fold change (in test [5]; with tipifarnib; in the test with mubritinib) were -0.019, -0.065 and 0.148, respectively.

As for NME2P1 (UniProt O60361), the log2 fold change is 0.058 in the test with bafetinib; 0.059 in [1]; -0.236 with nilotinib; -0.014 in [2]; -0.107 in test [3]; -0.081 in test [4]. In addition, the results for the log2 fold change (in test [5]; with tipifarnib; with mubritinib) were -0.013, -0.055 and 0.073, respectively.

For OXR1 (UniProt Q8N573), the log2 fold change is -0.098 with bafetinib; -0.063 in [1]; 0.079 with nilotinib; -0.004 in test [2]; -0.034 with dasatinib; -0.023 in [3]. In addition, the log2 fold change in test [4] was 0.081; in test [5], 0.013; in the test with tipifarnib, -0.038; in the test with mubritinib, 0.05.

Regarding MNAT1 (UniProt P51948), the log2 fold change in the test with bafetinib is -0.072; in test [1], 0.011; with nilotinib it was -0.033; in [2] it was 0.023; in the test with dasatinib, -0.002; in test [3], -0.031. Also, the log2 fold change is 0.018 in test [4], 0 in [5], 0.025 in the test with tipifarnib and 0.032 with mubritinib.

For NAGPA (UniProt Q9UK23), the log2 fold change with bafetinib is -0.076; in test [1], -0.142; with nilotinib it was -0.082; in test [2] it was 0; with dasatinib, 0.053; in [3], 0.014. The log2 fold change is 0.023 in test [4], 0.245 with tipifarnib and -0.091 with mubritinib.

PAK1 isoform 2 (UniProt Q13153): the log2 fold change with bafetinib was -0.017; in test [1], 0.04; with nilotinib, 0.03; in test [2], 0.036; with dasatinib, -0.025; in test [3] it was -0.027. Further, the log2 fold change is 0.041 in test [4], 0.035 in [5], -0.004 with tipifarnib and 0.015 in the test with mubritinib.

With P4HA2 (UniProt O15460), the log2 fold change with bafetinib is 0.012; in [1], -0.007; with nilotinib, 0.056; in [2], 0.04; with dasatinib, -0.057; in test [3], -0.008. The log2 fold change in test [4] is -0.102; in test [5] it was -0.02; with tipifarnib, 0.007; with mubritinib it was -0.059.

With NFE2 (UniProt Q16621), the log2 fold change is -0.048 with bafetinib; -0.13 in test [1]; -0.063 in the test with nilotinib; -0.068 in test [2]; -0.016 with dasatinib; -0.071 in test [3]. For the same target, the log2 fold change is -0.051 in test [4], -0.08 in test [5], -0.066 with tipifarnib and 0.026 with mubritinib.

Regarding MOB2 isoform 3 (UniProt Q70IA6), the log2 fold change with bafetinib was 0.005; in [1], -0.039; with nilotinib it was -0.133; in test [2] it was -1.47 (active); in [3], 0.03; in [4] it was -0.069. Further, the log2 fold change was 0.056 in test [5], 0.013 in the test with tipifarnib and -0.108 in the test with mubritinib.

Turning to MTHFD1 (UniProt P11586), the log2 fold change in the test with bafetinib was 0.077; in [1] it was 0.096; with nilotinib, 0.214 (active); in test [2], -0.051; with dasatinib, -0.135; in test [3], 0.019. Further, the log2 fold change in [4] is 0.069; in test [5], 0.021; with tipifarnib it was -0.088; with mubritinib, 0.122.

For the origin of these results see the supplement of paper PMC10849652.
